The results in this text go back to ChEMBL document CHEMBL3988442, “University of Dundee, Small-Polar-MMV Screening Library” (2021).

Parameters in all cases: scale not given: direction of the effect not stated beside the values
For experiment [1], the target named is Protein translocase subunit SecA (Escherichia coli (strain K12)) (UniProt P10408). Nature of the experiment: Assay to Identify E. coli SecA ATPase Inhibitors. The conditions noted are these: 30 µM. The class given is functional.
The target in experiment [2] is T1, Ubiquitin-activating enzyme e1, putative (Leishmania donovani (strain BPK282A1)) (UniProt E9BSI1).
T1 sequence (whole entry): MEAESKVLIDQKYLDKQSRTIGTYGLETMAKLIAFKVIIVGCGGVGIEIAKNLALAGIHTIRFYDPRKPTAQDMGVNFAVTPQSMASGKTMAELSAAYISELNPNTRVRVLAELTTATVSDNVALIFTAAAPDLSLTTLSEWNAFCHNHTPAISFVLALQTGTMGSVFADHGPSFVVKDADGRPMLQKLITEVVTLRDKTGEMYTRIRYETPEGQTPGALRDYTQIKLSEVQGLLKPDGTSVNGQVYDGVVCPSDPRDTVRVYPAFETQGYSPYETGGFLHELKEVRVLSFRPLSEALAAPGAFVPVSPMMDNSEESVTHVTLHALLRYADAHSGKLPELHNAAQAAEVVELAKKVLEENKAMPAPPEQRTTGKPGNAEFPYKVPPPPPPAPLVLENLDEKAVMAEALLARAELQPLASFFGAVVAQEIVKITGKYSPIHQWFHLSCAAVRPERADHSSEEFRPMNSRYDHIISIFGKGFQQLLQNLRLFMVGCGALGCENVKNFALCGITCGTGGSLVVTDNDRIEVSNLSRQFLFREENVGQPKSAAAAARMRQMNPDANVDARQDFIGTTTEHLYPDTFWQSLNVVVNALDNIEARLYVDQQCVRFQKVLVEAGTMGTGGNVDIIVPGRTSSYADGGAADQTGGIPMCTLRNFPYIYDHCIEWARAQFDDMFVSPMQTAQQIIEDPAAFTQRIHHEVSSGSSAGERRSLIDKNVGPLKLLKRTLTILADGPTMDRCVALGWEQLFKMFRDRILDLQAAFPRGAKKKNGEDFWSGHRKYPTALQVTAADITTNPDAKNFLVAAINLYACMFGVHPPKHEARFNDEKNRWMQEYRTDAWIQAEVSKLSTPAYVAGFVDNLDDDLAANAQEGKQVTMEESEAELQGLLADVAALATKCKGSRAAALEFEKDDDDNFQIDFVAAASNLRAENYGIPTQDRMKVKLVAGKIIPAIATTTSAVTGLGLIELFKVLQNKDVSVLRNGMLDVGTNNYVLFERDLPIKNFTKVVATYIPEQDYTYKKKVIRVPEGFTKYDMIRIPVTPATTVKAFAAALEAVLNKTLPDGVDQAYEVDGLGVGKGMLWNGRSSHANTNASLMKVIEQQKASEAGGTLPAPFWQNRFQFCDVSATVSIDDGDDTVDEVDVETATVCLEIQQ
Nature of the experiment: Leishmania donovani Ubiquitin Activating Enzyme (LdE1). It counts as functional. The conditions noted are these: 30 µM.

Experiment [3] concerns the target AMP-activated protein kinase, AMPK (Homo sapiens) (UniProt P54646+O43741+P54619+Q9UGJ0+Q9Y478+Q13131+Q9UGI9). The experiment in a line: AMP-dependent Kinase enzyme assay. An in vitro enzyme assay that detects ADP turnover that is directly proportional to AMPK activity. This uses naive AMPK that is activated during the assay with MK-8722. It counts as functional. The note with it: 30 µM.

Experiment [4] addresses Sialic acid-binding Ig-like lectin 9 (Homo sapiens) (UniProt Q9Y336). The experiment in a line: Hs-Siglec9 ALPHAscreen SOP 20170721. The note with it: 10 µM. Background: Bead proximity is the source of the signal in Alpha formats.
A further experiment relates to Trypanosoma cruzi. The experiment in a line: Trypanosoma cruzi phosphomannomutase and mannose-1-phosphate guanylyltransferase assay. The class given is functional. The conditions noted are these: 10 µM.
The target of experiment [5] is T2, Arginase-2, mitochondrial (Homo sapiens) (UniProt P78540).
T2 sequence (whole entry): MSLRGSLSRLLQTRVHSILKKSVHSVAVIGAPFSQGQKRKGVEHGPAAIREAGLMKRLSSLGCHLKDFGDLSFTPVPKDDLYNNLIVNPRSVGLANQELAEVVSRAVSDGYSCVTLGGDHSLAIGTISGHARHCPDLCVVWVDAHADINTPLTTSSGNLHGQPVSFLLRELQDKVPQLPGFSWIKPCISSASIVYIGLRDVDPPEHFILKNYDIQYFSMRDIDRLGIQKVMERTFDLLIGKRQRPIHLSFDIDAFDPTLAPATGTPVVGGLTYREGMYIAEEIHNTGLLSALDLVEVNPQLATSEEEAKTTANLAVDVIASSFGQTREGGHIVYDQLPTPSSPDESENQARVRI
The experiment in a line: in vitro enzyme assay to detect the production of urea directly proportional to the activity of Arginase II. Note: in the data most compounds retested in dose-response had high values. It counts as functional. The conditions noted are these: 33.3 µM.

Experiment [6] concerns the target T3, Proteasome subunit beta (Trypanosoma cruzi) (UniProt O96673).
T3 sequence (whole entry): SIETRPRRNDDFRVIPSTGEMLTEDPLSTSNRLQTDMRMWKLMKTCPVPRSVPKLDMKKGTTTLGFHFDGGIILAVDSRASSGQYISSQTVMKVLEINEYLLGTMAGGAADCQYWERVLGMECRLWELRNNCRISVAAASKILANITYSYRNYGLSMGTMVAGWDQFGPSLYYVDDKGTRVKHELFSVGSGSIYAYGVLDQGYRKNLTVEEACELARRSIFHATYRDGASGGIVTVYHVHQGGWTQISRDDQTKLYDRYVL
The experiment in a line: Trypanosoma cruzi proteasome chymotrypsin-like activity (TcProtChymo) assay. Note: in the data most compounds retested in dose-response had high values. It counts as functional. The conditions noted are these: 9.37 µM.

For a further experiment, the species on record is Homo sapiens. Nature of the experiment: To identify inhibition of the IFN signalling (Jak-Stat) pathway via expression of an eGFP reporter gene under the control of an IFN-stimulated response element (ISRE) containing MxA promoter. The note with it: 30 µM. It counts as functional. Background: Reporter assays use an easily measured gene product as a stand-in for the process of interest.

Experiment [7] has as its target T4, Tyrosyl-tRNA synthetase, putative (Trypanosoma cruzi (strain CL Brener)) (UniProt Q4DSP6).
T4 sequence (whole entry): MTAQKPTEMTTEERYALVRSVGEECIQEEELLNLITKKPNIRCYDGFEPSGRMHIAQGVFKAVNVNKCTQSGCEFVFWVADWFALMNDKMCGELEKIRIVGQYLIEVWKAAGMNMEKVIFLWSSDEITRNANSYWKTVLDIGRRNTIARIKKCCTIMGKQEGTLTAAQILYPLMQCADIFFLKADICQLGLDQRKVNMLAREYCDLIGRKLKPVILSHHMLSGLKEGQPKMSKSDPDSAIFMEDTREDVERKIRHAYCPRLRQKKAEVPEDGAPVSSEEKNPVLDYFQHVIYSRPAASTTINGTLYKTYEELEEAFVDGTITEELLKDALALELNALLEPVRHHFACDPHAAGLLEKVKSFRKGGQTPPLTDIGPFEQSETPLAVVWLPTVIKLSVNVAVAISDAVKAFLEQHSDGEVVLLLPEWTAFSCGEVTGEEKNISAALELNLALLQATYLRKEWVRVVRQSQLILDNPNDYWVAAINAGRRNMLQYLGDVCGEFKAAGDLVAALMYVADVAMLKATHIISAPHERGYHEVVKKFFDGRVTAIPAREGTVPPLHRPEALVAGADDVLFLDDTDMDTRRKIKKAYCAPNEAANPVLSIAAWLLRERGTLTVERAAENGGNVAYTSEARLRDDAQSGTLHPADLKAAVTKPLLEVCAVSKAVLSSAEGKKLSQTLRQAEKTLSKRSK
Nature of the experiment: Trypanosoma cruzi tyrosyl tRNA synthetase (TcYRS) _High Tyrosine SOP. Note: in the data most compounds retested in dose-response had high values. The class given is functional. The conditions noted are these: 30 µM.

The target of experiment [8] is T4, Tyrosyl-tRNA synthetase, putative (Trypanosoma cruzi (strain CL Brener)). The experiment in a line: Trypanosoma cruzi tyrosyl tRNA synthetase (TcYRS) SOP. The class given is functional. The note with it: 30 µM.
The target in experiment [9] is Chromo domain-containing protein 1 (Saccharomyces cerevisiae (strain ATCC 204508 / S288c) (Baker's yeast)) (UniProt P32657). The experiment in a line: ScCHD-1 Enzyme Inhibition Assay. Note: in the data most compounds retested in dose-response had high values. The class given is functional. The conditions noted are these: 30 µM.
Chromo domain-containing protein 1 (Saccharomyces cerevisiae (strain ATCC 204508 / S288c) (Baker's yeast)), sequence (P32657 whole entry, the tested form may be a part): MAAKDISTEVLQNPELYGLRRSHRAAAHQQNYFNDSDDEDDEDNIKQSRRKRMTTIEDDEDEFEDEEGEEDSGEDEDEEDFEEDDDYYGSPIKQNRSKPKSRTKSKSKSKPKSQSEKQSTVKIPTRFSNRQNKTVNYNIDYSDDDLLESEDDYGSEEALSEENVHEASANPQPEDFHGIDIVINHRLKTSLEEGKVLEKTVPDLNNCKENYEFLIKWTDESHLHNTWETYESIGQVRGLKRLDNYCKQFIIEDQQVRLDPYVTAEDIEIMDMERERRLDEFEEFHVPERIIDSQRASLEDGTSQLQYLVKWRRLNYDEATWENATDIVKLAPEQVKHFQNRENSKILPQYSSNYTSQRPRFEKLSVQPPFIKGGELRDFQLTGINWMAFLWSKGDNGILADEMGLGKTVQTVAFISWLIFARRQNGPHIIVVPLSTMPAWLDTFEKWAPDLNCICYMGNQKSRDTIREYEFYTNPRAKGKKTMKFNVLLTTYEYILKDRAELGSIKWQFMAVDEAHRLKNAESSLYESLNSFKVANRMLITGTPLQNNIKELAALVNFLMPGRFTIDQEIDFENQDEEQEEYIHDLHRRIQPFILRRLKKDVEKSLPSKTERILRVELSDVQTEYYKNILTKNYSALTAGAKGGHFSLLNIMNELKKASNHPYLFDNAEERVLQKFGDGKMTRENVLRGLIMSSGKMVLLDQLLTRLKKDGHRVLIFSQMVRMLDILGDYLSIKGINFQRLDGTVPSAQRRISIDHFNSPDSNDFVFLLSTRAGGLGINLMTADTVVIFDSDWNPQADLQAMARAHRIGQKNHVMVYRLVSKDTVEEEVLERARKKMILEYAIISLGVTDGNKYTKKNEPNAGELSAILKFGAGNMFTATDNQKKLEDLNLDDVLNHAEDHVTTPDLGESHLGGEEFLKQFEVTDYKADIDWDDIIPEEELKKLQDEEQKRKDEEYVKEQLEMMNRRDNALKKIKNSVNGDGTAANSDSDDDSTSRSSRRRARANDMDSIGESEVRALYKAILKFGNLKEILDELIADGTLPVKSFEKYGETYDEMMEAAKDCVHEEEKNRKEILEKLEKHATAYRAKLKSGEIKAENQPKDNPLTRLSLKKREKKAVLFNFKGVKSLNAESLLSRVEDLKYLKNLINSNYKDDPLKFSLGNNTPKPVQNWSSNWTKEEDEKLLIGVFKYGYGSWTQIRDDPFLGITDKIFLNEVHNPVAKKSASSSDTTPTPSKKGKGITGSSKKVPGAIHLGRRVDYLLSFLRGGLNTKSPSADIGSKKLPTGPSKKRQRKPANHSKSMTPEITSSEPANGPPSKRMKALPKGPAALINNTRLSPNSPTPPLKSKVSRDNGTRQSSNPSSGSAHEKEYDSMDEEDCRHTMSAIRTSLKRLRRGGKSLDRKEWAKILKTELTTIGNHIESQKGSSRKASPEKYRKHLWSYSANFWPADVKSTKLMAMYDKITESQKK

For some of these results: Results with a measured potency or affinity are listed apart.

Sialic acid-binding Ig-like lectin 9 (Homo sapiens), sequence (Q9Y336 whole entry): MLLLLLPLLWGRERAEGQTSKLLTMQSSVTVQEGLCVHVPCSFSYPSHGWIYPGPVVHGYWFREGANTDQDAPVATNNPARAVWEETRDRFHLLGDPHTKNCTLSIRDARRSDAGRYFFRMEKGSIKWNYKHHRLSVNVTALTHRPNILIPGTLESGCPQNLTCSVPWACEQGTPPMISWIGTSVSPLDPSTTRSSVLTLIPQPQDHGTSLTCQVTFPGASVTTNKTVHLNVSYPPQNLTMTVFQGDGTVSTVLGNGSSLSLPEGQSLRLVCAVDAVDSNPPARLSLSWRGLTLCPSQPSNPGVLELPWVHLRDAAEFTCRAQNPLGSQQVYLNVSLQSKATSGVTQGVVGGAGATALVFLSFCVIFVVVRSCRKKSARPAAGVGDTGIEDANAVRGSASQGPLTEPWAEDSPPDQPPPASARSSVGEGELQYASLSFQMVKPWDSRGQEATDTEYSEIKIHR
Protein translocase subunit SecA (Escherichia coli (strain K12)), sequence (P10408 whole entry): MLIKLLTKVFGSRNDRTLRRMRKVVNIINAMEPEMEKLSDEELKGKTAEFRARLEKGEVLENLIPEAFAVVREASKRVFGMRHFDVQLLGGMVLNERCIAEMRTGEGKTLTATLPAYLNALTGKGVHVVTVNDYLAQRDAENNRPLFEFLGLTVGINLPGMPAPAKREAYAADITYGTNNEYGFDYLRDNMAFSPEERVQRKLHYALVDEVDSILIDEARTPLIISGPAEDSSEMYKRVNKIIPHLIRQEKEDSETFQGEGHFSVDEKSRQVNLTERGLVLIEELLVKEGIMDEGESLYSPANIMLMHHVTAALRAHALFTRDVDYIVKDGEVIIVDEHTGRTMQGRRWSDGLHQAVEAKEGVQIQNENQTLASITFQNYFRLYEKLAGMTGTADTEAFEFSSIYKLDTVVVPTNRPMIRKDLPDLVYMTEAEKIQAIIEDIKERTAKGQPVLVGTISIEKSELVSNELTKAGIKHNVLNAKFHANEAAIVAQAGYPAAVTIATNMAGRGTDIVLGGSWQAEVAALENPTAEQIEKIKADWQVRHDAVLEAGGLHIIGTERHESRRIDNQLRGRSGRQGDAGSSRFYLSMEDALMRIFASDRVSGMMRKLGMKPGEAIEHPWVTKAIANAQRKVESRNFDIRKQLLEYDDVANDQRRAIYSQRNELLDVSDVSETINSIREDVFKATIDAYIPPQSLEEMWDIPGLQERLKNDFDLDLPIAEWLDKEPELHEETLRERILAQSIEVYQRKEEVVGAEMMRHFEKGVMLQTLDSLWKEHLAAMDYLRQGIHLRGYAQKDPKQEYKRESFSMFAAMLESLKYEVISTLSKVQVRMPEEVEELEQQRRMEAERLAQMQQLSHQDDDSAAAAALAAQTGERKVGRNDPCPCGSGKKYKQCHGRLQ

With `O=C(NC1CC1)[C@@H]1CCO[C@@H]2CCN(C3CCOCC3)C[C@H]21`, the Percent Effect in [1] is -7.35%; in experiment [2], 2.6%; in [3], 3.75%; in experiment [4], 6.23%; in the experiment on Trypanosoma cruzi, 4.62%; in experiment [5], 5.52%. In addition, the Percent Effect was 8.49% in [6]; -3.98% in the experiment filed under Homo sapiens; 6.45% in experiment [7]; 13.6% in experiment [8]; 0.47% in [9].
Turning to `COc1ccc(OCC(=O)NC(C)c2ccccc2)c(C(=O)O)c1` (stereo unspecified), the Percent Effect was -7.92% in experiment [1]; 0% in [2]; -0.906% in experiment [3]; 3.42% in experiment [4]; -4.4% with Trypanosoma cruzi; -0.744% in experiment [5]. Further, the Percent Effect in experiment [6] is 6.78%; in the experiment listed under Homo sapiens, -2.11%; in experiment [7], -1.07%; in experiment [8], -1.24%; in [9] it was -2.92%.
On to `Cc1nn(C)c(C)c1C1CCCN1C(=O)c1ccc(Cl)o1` (stereo unspecified), for which the Percent Effect was -4.75% in experiment [1]; 2.7% in experiment [2]; 0.29% in experiment [3]; -6.5% in experiment [4]; 4.88% in the experiment on Trypanosoma cruzi; -3.33% in [5]. The Percent Effect in experiment [6] was 1.27%; in the experiment filed under Homo sapiens it was 5.89%; in experiment [7], 4.95%; in experiment [8], -6.1%; in [9], 1.72%.
On to `Cn1nc(C2CCCN(Cc3cccc(F)c3)C2)c2nccnc21` (stereo unspecified), for which the Percent Effect was -3.38% in experiment [1]; 9.46% in experiment [2]; 9.97% in experiment [3]; 14.6% in experiment [4]; 6.13% in the experiment on Trypanosoma cruzi; -1.62% in experiment [5]. Further, the Percent Effect in experiment [6] is 9.05%; in the experiment filed under Homo sapiens, 13.8%; in experiment [7], 2.15%; in experiment [8], 16.9%; in experiment [9], -15.8%.
On to `CC(C)N(C)C(=O)C1=NOC2(CCN(C(=O)c3ccncc3)C2)C1` (stereo unspecified), for which the Percent Effect in experiment [1] was -3.37%; in [2], 2.74%; in experiment [3] it was -0.462%; in [4] it was -1.1%; in the experiment with Trypanosoma cruzi, -1.79%; in experiment [5] it was -5.19%. For the same compound, the Percent Effect in [6] was 12.6%; in the experiment listed under Homo sapiens, 1.3%; in experiment [7], 1.04%; in [8] it was 6.17%; in experiment [9] it was -0.614%.
Turning to `CCOCC1CN(C(=O)c2cscn2)Cc2nnn(CC3CC3)c21` (stereo unspecified), the Percent Effect in experiment [1] is -0.829%; in experiment [2], 10.8%; in experiment [3], 1.84%; in experiment [4], -5.91%; in the experiment with Trypanosoma cruzi, 0.88%; in experiment [5], 4.14%. In addition, the Percent Effect in experiment [6] was 18.4%; in the experiment listed under Homo sapiens, -1.13%; in experiment [7] it was 2.16%; in [8], 7.69%; in experiment [9] it was -1.63%.
For `Cc1noc(C)c1CN1CCN(Cc2nccn2C)C(C)C1` (stereo unspecified), the Percent Effect in [1] was 0.213%; in [2], 10.1%; in experiment [3] it was -9.19%; in experiment [4], 2.86%; in the experiment with Trypanosoma cruzi, -10.1%; in experiment [5], 5.7%. Further, the Percent Effect in [6] is 5.65%; in the experiment filed under Homo sapiens it was 18.5%; in [7], -0.493%; in experiment [8], 11.4%; in experiment [9] it was -5.78%.
`CCc1nnsc1C(=O)N1CCCN(Cc2cnn(C)c2)CC1`: the Percent Effect in [1] is -0.656%; in [2], -2.6%; in [3] it was -0.0421%; in [4] it was -5.43%; with Trypanosoma cruzi, 7.74%; in experiment [5], -0.21%. Further, the Percent Effect is -1.05% in experiment [6]; -10.1% in the experiment filed under Homo sapiens; 0.952% in experiment [7]; 2.35% in [8]; -0.342% in [9].
As for `CC(c1ccc(Cl)cc1)N1CCN(CCS(C)(=O)=O)CC1` (stereo unspecified), the Percent Effect in [1] is -3.62%; in experiment [2], 5.41%; in [3], 0.609%; in experiment [4], 6.25%; in the experiment with Trypanosoma cruzi it was -0.579%; in experiment [5], 3.81%. The Percent Effect in [6] is 14%; in the experiment listed under Homo sapiens it was 10.3%; in experiment [7], 3.7%; in experiment [8], 14.6%; in experiment [9], -5.14%.
For `Cn1cc(C(=O)NC2CCN(C(=O)NCC3CCSCC3)CC2)cn1`, the Percent Effect was -7.28% in experiment [1]; 6.33% in experiment [2]; 11.5% in [3]; 2.29% in [4]; -2.15% with Trypanosoma cruzi; 2.37% in experiment [5]. Further, the Percent Effect in experiment [6] was determined as 8.75%; in the experiment filed under Homo sapiens, 24.4%; in [7], 11.5%; in [8], 15.2%; in experiment [9] it was 1.7%.
As to `Cn1ccnc1CN1CCN(CCOc2ccccc2C#N)CC1`, the Percent Effect in experiment [1] was -0.0443%; in experiment [2] it was 21.1%; in experiment [3], 4.11%; in experiment [4], -9.14%; in the experiment with Trypanosoma cruzi, -3.83%; in experiment [5], 5.4%. Moreover, the Percent Effect in [6] is 5.67%; in the experiment filed under Homo sapiens it was 18.9%; in [7], 7.39%; in experiment [8], 13.6%; in experiment [9], -1.99%.
